# Data: ChEMBL document CHEMBL2218924, “A broad activity screen in support of a chemogenomic map for kinase signalling research and drug discovery” (Biochem J, 2013)
# Columns and labels:
# [1] = target: Protein kinase C eta type (Homo sapiens) (UniProt P24723); details: at 1 µM
# [2] = target: Protein kinase C eta type (Homo sapiens) (UniProt P24723); details: at 10 µM
# [3] = target: Protein kinase C theta type (Homo sapiens) (UniProt Q04759); details: at 1 µM
# [4] = target: Protein kinase C theta type (Homo sapiens) (UniProt Q04759); details: at 10 µM
# [5] = target: T1, Protein kinase C iota type (Homo sapiens) (UniProt P41743); details: at 1 µM
# T1 sequence (whole entry): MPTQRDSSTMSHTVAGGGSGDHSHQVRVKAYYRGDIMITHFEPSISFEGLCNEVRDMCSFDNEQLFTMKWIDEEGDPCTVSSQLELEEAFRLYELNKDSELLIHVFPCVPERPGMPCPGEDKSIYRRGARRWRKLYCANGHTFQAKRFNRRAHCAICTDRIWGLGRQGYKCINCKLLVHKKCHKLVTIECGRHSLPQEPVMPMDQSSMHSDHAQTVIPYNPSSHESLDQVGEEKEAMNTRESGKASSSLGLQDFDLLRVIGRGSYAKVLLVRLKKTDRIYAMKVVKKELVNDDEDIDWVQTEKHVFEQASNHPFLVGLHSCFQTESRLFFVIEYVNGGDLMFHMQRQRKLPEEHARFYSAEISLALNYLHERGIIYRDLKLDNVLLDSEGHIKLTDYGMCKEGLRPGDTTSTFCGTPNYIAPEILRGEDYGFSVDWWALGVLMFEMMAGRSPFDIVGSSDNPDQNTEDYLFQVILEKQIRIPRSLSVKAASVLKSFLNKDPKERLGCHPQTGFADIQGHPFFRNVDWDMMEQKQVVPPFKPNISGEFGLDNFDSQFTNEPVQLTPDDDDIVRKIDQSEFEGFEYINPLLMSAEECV
# [6] = target: T1, Protein kinase C iota type (Homo sapiens); details: at 10 µM
# [7] = target: T2, Serine/threonine-protein kinase D2 (Homo sapiens) (UniProt Q9BZL6); details: at 1 µM
# T2 sequence (whole entry): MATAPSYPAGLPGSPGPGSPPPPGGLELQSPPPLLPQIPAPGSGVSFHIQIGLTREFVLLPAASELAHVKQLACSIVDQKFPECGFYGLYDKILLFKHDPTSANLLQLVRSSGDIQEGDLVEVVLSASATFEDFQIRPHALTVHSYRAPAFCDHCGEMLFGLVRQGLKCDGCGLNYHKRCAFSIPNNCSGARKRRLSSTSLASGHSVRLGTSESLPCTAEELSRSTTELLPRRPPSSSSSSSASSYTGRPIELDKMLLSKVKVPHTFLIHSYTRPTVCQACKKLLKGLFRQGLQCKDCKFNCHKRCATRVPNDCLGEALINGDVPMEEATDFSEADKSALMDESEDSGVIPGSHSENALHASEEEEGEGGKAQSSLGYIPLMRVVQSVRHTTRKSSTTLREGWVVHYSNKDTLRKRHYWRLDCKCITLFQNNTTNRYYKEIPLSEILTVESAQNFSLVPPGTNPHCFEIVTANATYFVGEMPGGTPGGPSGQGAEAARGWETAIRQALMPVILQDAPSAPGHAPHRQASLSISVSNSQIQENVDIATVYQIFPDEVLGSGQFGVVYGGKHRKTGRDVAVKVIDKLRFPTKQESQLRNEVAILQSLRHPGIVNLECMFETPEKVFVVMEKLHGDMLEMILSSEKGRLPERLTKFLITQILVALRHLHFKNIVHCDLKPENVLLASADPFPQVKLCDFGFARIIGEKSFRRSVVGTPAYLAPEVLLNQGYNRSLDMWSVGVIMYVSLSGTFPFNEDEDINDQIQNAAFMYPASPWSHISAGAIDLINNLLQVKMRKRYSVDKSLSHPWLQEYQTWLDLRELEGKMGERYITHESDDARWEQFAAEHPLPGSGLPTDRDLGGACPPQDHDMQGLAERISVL
# [8] = target: T2, Serine/threonine-protein kinase D2 (Homo sapiens); details: at 10 µM
# [9] = target: T3, cGMP-dependent protein kinase 1 (Homo sapiens) (UniProt Q13976); details: at 1 µM
# T3 sequence (whole entry): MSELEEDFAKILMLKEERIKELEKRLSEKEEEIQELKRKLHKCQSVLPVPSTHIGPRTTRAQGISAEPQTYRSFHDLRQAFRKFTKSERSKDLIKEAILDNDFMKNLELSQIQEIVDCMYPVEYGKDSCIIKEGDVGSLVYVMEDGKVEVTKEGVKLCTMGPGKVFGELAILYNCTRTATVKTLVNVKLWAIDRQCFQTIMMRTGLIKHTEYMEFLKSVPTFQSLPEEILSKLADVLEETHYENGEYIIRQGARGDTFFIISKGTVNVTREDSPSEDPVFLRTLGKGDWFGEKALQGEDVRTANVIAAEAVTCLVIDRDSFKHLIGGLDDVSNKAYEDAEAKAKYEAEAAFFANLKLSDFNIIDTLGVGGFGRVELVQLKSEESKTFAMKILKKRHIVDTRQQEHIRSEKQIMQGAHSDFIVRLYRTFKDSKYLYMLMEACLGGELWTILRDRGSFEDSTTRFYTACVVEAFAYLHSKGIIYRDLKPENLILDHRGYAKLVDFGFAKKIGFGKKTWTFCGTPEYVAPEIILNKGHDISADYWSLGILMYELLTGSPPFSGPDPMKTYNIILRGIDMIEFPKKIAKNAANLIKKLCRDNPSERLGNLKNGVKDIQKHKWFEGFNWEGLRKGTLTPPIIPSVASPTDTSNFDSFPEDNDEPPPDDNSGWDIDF
# [10] = target: T3, cGMP-dependent protein kinase 1 (Homo sapiens); details: at 10 µM
# [11] = target: T3, cGMP-dependent protein kinase 1 (Homo sapiens); details: at 1 µM; remark: listed apart in the source
# [12] = target: T3, cGMP-dependent protein kinase 1 (Homo sapiens); details: at 10 µM; remark: listed apart in the source
# [13] = target: T4, MAP kinase-activated protein kinase 5 (Homo sapiens) (UniProt Q8IW41); details: at 1 µM
# T4 sequence (whole entry): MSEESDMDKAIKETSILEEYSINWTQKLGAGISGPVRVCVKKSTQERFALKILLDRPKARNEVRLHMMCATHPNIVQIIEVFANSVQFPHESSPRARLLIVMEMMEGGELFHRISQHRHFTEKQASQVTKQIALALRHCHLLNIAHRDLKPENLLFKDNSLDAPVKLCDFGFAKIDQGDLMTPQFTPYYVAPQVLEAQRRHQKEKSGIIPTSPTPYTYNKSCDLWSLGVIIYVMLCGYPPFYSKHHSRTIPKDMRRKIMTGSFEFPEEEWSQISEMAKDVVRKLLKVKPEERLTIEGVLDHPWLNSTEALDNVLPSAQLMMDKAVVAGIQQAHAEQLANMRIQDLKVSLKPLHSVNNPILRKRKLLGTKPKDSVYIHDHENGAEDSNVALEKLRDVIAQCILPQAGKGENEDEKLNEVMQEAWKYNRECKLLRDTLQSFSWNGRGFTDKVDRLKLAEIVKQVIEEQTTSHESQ
# [14] = target: T4, MAP kinase-activated protein kinase 5 (Homo sapiens); details: at 10 µM
# [15] = target: Serine/threonine-protein kinase N2 (Homo sapiens) (UniProt Q16513); details: at 1 µM
# [16] = target: Serine/threonine-protein kinase N2 (Homo sapiens) (UniProt Q16513); details: at 10 µM
# [17] = target: Tyrosine-protein kinase FRK (Homo sapiens) (UniProt P42685); details: at 1 µM
# [18] = target: Tyrosine-protein kinase FRK (Homo sapiens) (UniProt P42685); details: at 10 µM
# [19] = target: T5, Serine/threonine-protein kinase D1 (Homo sapiens) (UniProt Q15139); details: at 1 µM
# T5 sequence (whole entry): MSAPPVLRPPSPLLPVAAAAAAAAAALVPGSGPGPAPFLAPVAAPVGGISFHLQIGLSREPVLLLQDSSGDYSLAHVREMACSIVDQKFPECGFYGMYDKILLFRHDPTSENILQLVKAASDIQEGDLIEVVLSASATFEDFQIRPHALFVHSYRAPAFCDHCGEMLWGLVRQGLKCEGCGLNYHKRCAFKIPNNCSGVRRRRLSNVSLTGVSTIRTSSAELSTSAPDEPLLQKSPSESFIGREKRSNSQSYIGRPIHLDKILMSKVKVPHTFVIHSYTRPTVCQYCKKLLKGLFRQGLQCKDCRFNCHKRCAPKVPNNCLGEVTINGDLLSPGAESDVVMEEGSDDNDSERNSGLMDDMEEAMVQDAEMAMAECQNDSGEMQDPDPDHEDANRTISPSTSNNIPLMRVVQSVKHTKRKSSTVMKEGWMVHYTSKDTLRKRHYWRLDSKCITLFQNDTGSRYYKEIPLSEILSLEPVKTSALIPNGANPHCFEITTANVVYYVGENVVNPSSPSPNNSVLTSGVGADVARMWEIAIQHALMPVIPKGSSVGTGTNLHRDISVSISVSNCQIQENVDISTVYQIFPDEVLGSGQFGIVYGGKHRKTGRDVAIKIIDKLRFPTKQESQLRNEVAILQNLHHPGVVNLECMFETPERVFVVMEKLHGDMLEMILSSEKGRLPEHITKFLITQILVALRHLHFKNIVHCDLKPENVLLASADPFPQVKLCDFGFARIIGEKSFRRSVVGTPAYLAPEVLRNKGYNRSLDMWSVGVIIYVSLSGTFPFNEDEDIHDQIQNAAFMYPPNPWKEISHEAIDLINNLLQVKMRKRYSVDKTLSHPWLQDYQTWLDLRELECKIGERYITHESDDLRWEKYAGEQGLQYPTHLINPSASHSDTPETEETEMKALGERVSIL
# [20] = target: T5, Serine/threonine-protein kinase D1 (Homo sapiens); details: at 10 µM
# Sequence of Protein kinase C theta type (Homo sapiens) (Q04759 whole entry, looked up): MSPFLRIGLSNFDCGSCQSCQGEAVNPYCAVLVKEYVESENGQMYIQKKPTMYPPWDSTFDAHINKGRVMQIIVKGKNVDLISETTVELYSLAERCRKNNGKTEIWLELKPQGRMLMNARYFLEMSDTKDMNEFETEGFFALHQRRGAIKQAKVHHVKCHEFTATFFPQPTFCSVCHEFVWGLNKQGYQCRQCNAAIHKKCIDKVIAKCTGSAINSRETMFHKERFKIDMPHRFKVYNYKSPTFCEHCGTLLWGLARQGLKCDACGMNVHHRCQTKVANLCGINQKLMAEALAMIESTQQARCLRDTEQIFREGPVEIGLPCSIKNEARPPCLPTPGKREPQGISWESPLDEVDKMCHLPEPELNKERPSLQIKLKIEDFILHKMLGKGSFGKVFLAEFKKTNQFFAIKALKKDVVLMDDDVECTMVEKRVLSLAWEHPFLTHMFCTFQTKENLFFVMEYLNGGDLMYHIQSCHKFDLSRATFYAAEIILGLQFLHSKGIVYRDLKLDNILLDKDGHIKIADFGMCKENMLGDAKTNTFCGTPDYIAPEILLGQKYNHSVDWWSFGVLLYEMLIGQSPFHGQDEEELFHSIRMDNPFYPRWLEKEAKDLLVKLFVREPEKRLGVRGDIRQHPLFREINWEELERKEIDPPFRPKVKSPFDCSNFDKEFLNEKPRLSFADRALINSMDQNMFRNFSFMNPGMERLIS
# Sequence of Serine/threonine-protein kinase N2 (Homo sapiens) (Q16513 whole entry, looked up): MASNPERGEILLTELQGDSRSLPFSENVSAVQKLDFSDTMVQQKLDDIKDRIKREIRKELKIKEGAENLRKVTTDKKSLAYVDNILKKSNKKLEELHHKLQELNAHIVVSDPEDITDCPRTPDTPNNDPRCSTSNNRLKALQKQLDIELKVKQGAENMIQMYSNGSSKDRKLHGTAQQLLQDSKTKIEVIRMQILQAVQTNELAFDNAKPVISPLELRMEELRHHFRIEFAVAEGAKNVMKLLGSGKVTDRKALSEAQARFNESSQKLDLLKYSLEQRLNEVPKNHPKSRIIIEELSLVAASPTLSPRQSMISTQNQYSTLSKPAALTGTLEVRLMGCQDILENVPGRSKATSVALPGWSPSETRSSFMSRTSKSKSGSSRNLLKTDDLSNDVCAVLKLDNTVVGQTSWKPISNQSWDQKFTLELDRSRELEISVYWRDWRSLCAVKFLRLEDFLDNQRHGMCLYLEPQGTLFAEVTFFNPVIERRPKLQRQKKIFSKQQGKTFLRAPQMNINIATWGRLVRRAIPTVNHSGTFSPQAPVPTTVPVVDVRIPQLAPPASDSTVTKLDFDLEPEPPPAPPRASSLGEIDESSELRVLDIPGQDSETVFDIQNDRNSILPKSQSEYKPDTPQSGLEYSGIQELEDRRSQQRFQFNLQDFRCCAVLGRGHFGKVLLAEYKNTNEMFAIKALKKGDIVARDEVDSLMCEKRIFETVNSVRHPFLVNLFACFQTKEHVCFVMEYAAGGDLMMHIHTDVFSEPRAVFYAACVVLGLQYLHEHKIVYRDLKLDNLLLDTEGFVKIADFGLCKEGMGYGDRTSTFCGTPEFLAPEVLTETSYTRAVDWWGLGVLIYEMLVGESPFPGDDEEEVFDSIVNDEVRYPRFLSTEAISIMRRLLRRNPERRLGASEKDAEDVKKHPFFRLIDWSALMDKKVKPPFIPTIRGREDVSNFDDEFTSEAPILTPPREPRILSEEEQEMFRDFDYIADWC
# Sequence of Tyrosine-protein kinase FRK (Homo sapiens) (P42685 whole entry): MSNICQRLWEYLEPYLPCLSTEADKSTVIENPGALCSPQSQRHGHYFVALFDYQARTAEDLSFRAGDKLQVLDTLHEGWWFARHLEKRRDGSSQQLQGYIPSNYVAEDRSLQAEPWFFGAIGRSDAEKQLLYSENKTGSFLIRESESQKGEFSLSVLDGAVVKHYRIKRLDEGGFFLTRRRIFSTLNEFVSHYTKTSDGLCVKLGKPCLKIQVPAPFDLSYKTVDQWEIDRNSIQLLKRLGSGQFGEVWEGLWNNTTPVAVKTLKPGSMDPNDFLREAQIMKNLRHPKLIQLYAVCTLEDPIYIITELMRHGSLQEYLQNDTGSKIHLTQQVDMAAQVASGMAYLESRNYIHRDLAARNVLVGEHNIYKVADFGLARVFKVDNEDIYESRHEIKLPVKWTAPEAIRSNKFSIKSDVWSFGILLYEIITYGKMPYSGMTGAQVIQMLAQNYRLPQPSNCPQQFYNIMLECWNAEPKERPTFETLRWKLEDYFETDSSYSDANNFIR
# Sequence of Protein kinase C eta type (Homo sapiens) (P24723 whole entry): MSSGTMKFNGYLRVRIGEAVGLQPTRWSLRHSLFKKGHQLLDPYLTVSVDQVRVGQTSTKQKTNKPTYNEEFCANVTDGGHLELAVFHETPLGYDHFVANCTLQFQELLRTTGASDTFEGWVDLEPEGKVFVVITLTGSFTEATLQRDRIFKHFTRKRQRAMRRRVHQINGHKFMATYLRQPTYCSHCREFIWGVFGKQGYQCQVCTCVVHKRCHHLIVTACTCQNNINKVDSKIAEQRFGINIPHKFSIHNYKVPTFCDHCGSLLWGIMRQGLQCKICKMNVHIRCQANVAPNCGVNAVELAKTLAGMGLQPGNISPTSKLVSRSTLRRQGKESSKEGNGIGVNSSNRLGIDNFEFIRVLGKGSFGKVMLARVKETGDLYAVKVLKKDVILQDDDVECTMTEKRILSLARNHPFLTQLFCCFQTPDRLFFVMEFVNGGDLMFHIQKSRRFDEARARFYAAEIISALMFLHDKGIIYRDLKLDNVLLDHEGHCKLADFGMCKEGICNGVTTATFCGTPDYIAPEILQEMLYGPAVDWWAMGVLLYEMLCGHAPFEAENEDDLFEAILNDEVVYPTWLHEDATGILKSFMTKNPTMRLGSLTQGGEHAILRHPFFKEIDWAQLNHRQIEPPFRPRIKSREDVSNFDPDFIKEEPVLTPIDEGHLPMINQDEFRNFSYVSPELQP
SMILES,residual activity [1] [%],residual activity [2] [%],residual activity [3] [%],residual activity [4] [%],residual activity [5],residual activity [6] [%],residual activity [7] [%],residual activity [8] [%],residual activity [9] [%],residual activity [10] [%],residual activity [11] [%],residual activity [12] [%],residual activity [13] [%],residual activity [14] [%],residual activity [15] [%],residual activity [16] [%],residual activity [17] [%],residual activity [18] [%],residual activity [19] [%],residual activity [20] [%]
Cc1cc2ncc(-c3ccccc3)nc2cc1C,107,84,110,102,83% (inactive),78,104,110,110,130,83,94,101,73,102,107,105,88,–,–
O=c1c2ccccc2[nH]c(=S)n1CCN1CCC(=C(c2ccc(F)cc2)c2ccc(F)cc2)CC1,106,83,110,109,109% (inactive),81,100,–,107,103,86,87,94,74,114,109,101,89,113,84
CN(C)CCCn1cc(C2=C(c3c[nH]c4ccccc34)C(=O)NC2=O)c2ccccc21,–,–,–,–,74% (inactive),47,–,82,60,14,34,6,125,107,23,6,–,84,108,43
Oc1ccc(-c2nc(-c3ccc(F)cc3)c(-c3ccncc3)[nH]2)cc1,100,70,101,75,109% (inactive),105,102,81,108,66,108,78,110,80,107,47,65,12,94,36
Cc1cc(Nc2nc(-c3ccccc3)nc3ccccc23)n[nH]1,–,–,64,26,112% (inactive),107,110,104,82,39,82,27,–,–,–,58,46,8,–,–
Cc1cncc2cccc(S(=O)(=O)N3CCCN(C(=O)CN)C[C@H]3C)c12,27,4,21,3,82% (inactive),75,–,–,93,44,74,19,82,98,22,7,87,70,83,71
Nc1n[nH]c2nnc(-c3c(-c4ccccc4)nn4ccccc34)cc12,56,19,47,16,115% (inactive),100,96,49,95,104,92,76,104,101,91,76,99,46,56,12
CC[n+]1c(/C=C/N(C)c2ccccc2)n(-c2ccccc2)c2ccc(-c3nc4ccccc4s3)cc21,119,88,96,84,93% (inactive),88,95,114,105,80,87,60,104,133,94,77,108,123,92,90
O=C1c2ccccc2-[n+]2ccc3c([nH]c4ccccc43)c21,72,80,93,99,100% (inactive),105,101,100,94,116,83,75,119,124,86,92,95,92,83,71
CNc1cc2c(Nc3cccc(Br)c3)ncnc2cn1,80,90,100,94,94% (inactive),102,104,98,112,108,75,62,89,94,84,93,92,37,86,49
Cc1cccc(-c2[nH]c(C(C)(C)C)nc2-c2ccc3c(c2)OCO3)n1,84,80,96,95,85% (inactive),76,103,106,–,–,–,–,92,77,–,–,–,92,–,72
O=Nc1c(-c2c(O)[nH]c3ccccc23)[nH]c2ccccc12,91,83,81,55,96% (inactive),105,109,98,77,67,79,45,78,24,91,48,13,6,113,65
N#CCCc1ccc2c(c1)-c1[nH]c3ccc([N+](=O)[O-])cc3c1CC(=O)N2,–,–,–,–,–,67,–,–,–,–,–,–,68,43,57,28,54,22,–,76
C[C@@H](N)[C@H]1CC[C@H](C(=O)Nc2ccncc2)CC1,26,5,63,17,101% (inactive),93,–,112,77,31,73,30,112,102,16,4,98,97,100,–
CCN(CC)CCCCN1c2ccccc2Oc2ccc(Cl)cc21,118,98,123,90,94% (inactive),89,97,109,113,110,97,94,96,112,107,124,105,119,92,95
